Anthrax LT inh: blocks cellular internalization of anthrax lethal toxin | Cells, anthrax lethal toxin internalization, FRET ratio (460/530) | Potency, µM (highest dose often 40 µM), inactives show top-dose activity change, negative = inhibition, usual class: inhibitors | actives 0.67% (n = 70,000); note: % is set by controls: 0 for no effect and ±100 for the full control effect; nearly all actives have a fitted effect of over 50% in size
AmpC nodet inh: AmpC beta-lactamase inhibition, detergent-free assay; Potency, µM (series often up to 28.7 µM), for inactives: at the top dose activity change, negative = inhibition; AmpC nitrocefin hydrolysis, absorbance 480 nm, no detergent; actives 1.8% (n = 71,000); P00811; note: % of control where 0% means no effect
Target sequence (P00811 whole entry, looked up): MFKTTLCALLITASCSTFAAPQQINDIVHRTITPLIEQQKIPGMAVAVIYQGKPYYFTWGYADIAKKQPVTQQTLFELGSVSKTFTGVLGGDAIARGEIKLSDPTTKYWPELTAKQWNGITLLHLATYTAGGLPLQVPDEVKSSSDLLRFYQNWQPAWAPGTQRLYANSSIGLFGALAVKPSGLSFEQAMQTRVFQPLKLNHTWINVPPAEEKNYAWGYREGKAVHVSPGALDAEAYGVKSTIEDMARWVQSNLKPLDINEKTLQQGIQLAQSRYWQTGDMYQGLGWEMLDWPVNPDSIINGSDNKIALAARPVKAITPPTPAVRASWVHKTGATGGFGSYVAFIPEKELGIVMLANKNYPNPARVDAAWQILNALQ
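AmpC, 20 mM phosphate pH 7.0; 15 min cpd preinc, RT; start with nitrocefin (800 uM stock); A480 kinetic read, 20 s intervals, 4 min. No-enzyme wells = negative control.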
Prx2 Sm inh: Schistosoma mansoni Prx2 inhibition. S. mansoni Prx2 activity coupled to TGR/GSH (TGR is thioredoxin glutathione reductase), NADPH fluorescence loss, qHTS. actives 0.07% (n = 65,000). AID 448. Potency, µM
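Prx2 activity was followed as the loss of NADPH fluorescence (ex 365/em 450 nm), read every 30 sec for 8 min after H2O2 start. The enzyme mix (50 nM Prx2, 25 nM TGR, GSH, NADPH; pH 7.4 phosphate buffer) was incubated with compound for 15 min at room temperature first.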
AmpC inh det: inhibitors of E. coli AmpC beta-lactamase with detergent; purified AmpC, nitrocefin hydrolysis with detergent; actives 0.09% (n = 71,000); Potency, µM (top dose mostly 28.7 µM), for the others: at the top dose activity change, negative = inhibition; P00811; AID 584; active = well fitted curve in the direction sought with a large enough effect; inconclusive = small, poorly fitted or top-dose-only effect; note: % is set by controls: 0 for no effect and ±100 for the full control effect
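E. coli AmpC (5.3 nM) in 20 mM phosphate pH 7.0 with 0.01% Triton X-100, preincubated 15 min RT with compound; nitrocefin (2 uL of 800 uM stock) hydrolysis followed by 480 nm absorbance every 20 s over 4 min.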
* marks the source's active call; other numbers are inactive results; ? = inconclusive; . = not tested or not shown; ! = repeats disagree; [ ] = remark or other dose. This is a sample that favours compounds with a hit; in the whole collection about 2.4% have one here. Unless noted, calls come from the whole dose curve. Potency is the fitted concentration of half-maximal effect.

SMILES | Anthrax LT inh | AmpC nodet inh | Prx2 Sm inh | AmpC inh det
CC/C=C/C#N | -10% | 7% | . | 11%
Cc1onc(-c2c(Cl)cccc2Cl)c1C(=O)N[C@H]1C(=O)N2[C@H]1SC(C)(C)[C@H]2C(=O)O | 7%[3.58 µM] | 0.0016µM* | >57 | 0.0025µM*
CO[C@]1(NC(=O)CSCC#N)C(=O)N2C(C(=O)O)=C(CSc3nnnn3C)CS[C@H]21 | ? | 7.9µM*![single pt active] | >57 | ?
Oc1ccc(Nc2nc(N3CCCC3)c3ccccc3n2)cc1 | 13µM* | ? | >57 | 30%
COc1cccc(C2CC(c3ccc(F)cc3)Nc3nc(N)nn32)c1 (stereo not drawn) | -1% | 2.5µM*[single pt active] | >57 | 11%
CCOc1ccc(N(CC(=O)N2CC=C(c3ccccc3)CC2)S(=O)(=O)c2c(C)noc2C)cc1 | ? | 4µM*[single pt active] | >57 | 11%
Cn1nc(-c2ccc(Cl)cc2)c2cc(C(=O)NC3CC3)sc21 | -2% | 4µM*[single pt active] | >57 | 10%
Cc1ccc(C2=C(Cl)C(=O)C(c3ccc(C)cc3)=C(Cl)C2=O)cc1 | -6%[8 µM] | -4%[5.75 µM] | . | -2%[5.75 µM]
COc1ccc(Oc2ncc3nc(-c4cccc(C#N)c4)c(=O)n(CCC#N)c3n2)cc1 | -27% | 38% | >57 | -2%
CCOCC(=O)Nc1ccc2c(c1)OCCO2 | -5% | 10% | >57 | -3%
CNCCCC1c2ccccc2C=Cc2ccccc21 | 4%[3.58 µM] | 1%[12.8 µM] | >57 | -1%[12.8 µM]
O=C(CSc1nnc(Cc2cc(=O)[nH]c(=O)[nH]2)n1-c1ccc(F)cc1)NC1CCCC1 | -2% | 4µM*[single pt active] | >57 | 3%
CN(C)CCNC(=O)c1cc2c(=O)n(C)c3ccccc3c2n1C | 13µM* | ? | >57 | 14%
O=C(c1cccc(F)c1)N1CCC[C@@]2(CCN(c3ccncc3)C2)C1 | -3% | -1% | >57 | -4%
COc1cccc(-c2nccc(NCCc3c[nH]c4ccc(OC)cc34)n2)c1 | 13µM* | -8% | >57 | 2%
Cc1cc(C2(c3cc(C)c(O)cc3C)OS(=O)(=O)c3ccccc32)c(C)cc1O | ? | -8% | . | 9%
O=C(Cc1cccs1)Nc1ccc(S(=O)(=O)N2CCCCC2)cc1 | -3% | 13µM*[single pt active] | >57 | -2%
Cc1c(Cl)cccc1NC(=O)CN1C(=O)CSc2ncccc21 | ? | 3.2µM*[single pt active] | >57 | 11%
O=c1cc(-c2ccccc2)oc2c1ccc1ccccc12 | 25µM* | 59% | >57 | -1%
CN1[C@@H]2CC[C@H]1CC(O[C@@H](c1ccccc1)c1ccc(Cl)cc1)C2 (stereo partly drawn) | 10µM* | 99% | >57 | 5%
CCOC(=O)N1CCN(c2nc(SC)nc3sc4c(c23)CC(C)(C)OC4)CC1 | ? | ? | >57 | ?
O=c1cc(-c2cccc(O)c2)oc2c(O)c(O)ccc12 | ? | ? | >57 | -8%
CCOC(=O)c1ccc(NC(=O)C2CCN(S(=O)(=O)CC)CC2)cc1 | 9% | 25% | >57 | -5%
Cc1csc2nc(CSc3nc4ccccc4o3)c(Br)n12 | 13µM* | 18% | >57 | -4%
N#CC1=C2SCN(c3ccccc3)CN2C(=O)CC1c1c(Cl)cccc1Cl (stereo not drawn) | ? | 2.5µM* | . | 8%
SMILES | Anthrax LT inh | AmpC nodet inh | Prx2 Sm inh | AmpC inh det
O=C(O)[C@H]1CCN1 | -18% | 1% | >57 | -1%
O=C(O)c1cccc(SSc2cccc(C(=O)O)c2)c1 | -14%[8 µM] | 0%[5.75 µM] | >57 | -1%[5.75 µM]
CC/C(=C(\c1ccccc1)c1ccc(OCCN(C)C)cc1)c1ccc(O)cc1 | ? | 115% | . | 10%
COc1ccccc1-c1cc(C(F)(F)F)nc(S(=O)(=O)CCCC(=O)N2CCOCC2)n1 | 1.6µM* | 83% | >57 | -2%
CS(=O)(=O)N1CCC[C@@]2(CCN(Cc3ccc(C#N)cc3)C2)C1 | ? | -5% | >57 | 1%
Cc1ccc(O)c(C(=O)CC(=O)c2cccc(F)c2)c1 | ? | 3% | . | -1%
Cc1sc2ncnc(Sc3nnnn3-c3ccccc3)c2c1C | -2% | 7% | >57 | -2%
O=C(Nc1cccc(-c2cn3cccnc3n2)c1)c1ccc(Br)o1 | -25% | -2% | >57 | -4%
CSC([N-]/N=C/c1cccc(C)n1)=[S]=[Cu].CS[C@H]([S-])[N-]/N=C/c1cccc(C)n1 | ? | 6%[5.75 µM] | >11 | -5%[5.75 µM]
CCOc1ccc(-c2n[nH]c(C)c2Oc2ccccc2OC)c(O)c1 | -31% | -7% | >57 | -4%
COc1ccccc1NC(=O)N1CCN(c2ccccn2)CC1 | 6% | 4µM*[single pt active] | >57 | 13%
Cc1nc2ccc(S(=O)(=O)NC(C(=O)Nc3nccs3)C(C)C)cc2s1 (stereo not drawn) | -11% | 4µM*[single pt active] | >57 | 9%
O=c1[nH]c(SCc2c(Cl)c(Cl)c(Cl)c(Cl)c2Cl)nc(=S)[nH]1 | 0%[8 µM] | -8%[5.75 µM] | >57 | -5%[5.75 µM]
CCOc1ccc(OCC)c(S(=O)(=O)NCc2ccc3c(c2)OCO3)c1 | -11% | 4µM*[single pt active] | >57 | 14%
O=C(NCCCN1CCCCC1)C1(S(=O)(=O)c2ccc(Cl)cc2)CC1 | -5% | 4µM*[single pt active] | >57 | 14%
O=C(O)[C@H]1CCCNC1 | ? | 16% | >57 | -3%
BrC/C=C/CBr | ? | -9% | . | 8%
CCOC(=O)OCC1OC(c2ccccc2)C=CC1Oc1ccc(F)cc1C (stereo not drawn) | -20%[8 µM] | . | . | .
Cc1cc(C)n2nc(SCC(=O)Nc3ccc(F)cc3)nc2n1 | -1% | 4µM*[single pt active] | ? | 13%
COc1ccccc1S(=O)(=O)Cc1ccc(C(=O)NCCN(C)C)o1 | -13% | -2% | >57 | 5%
CCN(CCNC(=O)C1CCCN(S(=O)(=O)c2cnc[nH]2)C1)c1ccccc1 (stereo not drawn) | -8% | 4µM*[single pt active] | >57 | 13%
O=S(=O)(Nc1ccc2nc(-c3ccc(Br)o3)[nH]c2c1)c1ccccc1 | . | 3.2µM* | >57 | 10%
Cc1cccc(-c2nc3ccccc3c3nncn23)c1 | -12% | 16% | . | 3%
Nc1c2c(nc3ccccc13)CCCC2 | 32µM*! | -13% | >57 | 9%
CCC1(CC)C(=O)NC(=NCCc2c[nH]c3ccccc23)NC1=O | ? | 5% | >57 | -1%
SMILES | Anthrax LT inh | AmpC nodet inh | Prx2 Sm inh | AmpC inh det
O=C(CSc1nnc2scc(-c3ccccc3)n12)NCc1ccc2c(c1)OCO2 | 9% | -2% | >57 | 12%
CCN(CCCNC(=O)C1CCCN(S(=O)(=O)c2cnc[nH]2)C1)c1ccccc1 (stereo not drawn) | -7% | 4µM*[single pt active] | >57 | 7%
N=c1n(CCO)c2ccccc2n1CCOc1ccc(Cl)cc1Cl | ? | 4µM*[single pt active] | >57 | 10%
O=C(c1cc(C(F)(F)F)cc(C(F)(F)F)c1)N1CCC2(CCCN(Cc3nccs3)C2)CC1 | ? | 4% | >57 | -3%
CCOC(=O)N1CCC(NC(=O)C2CCCN(S(C)(=O)=O)C2)CC1 (stereo not drawn) | ? | -6% | >57 | -4%
FC(F)(F)c1cc(-c2ccco2)nc(NCc2ccco2)n1 | ? | -7% | >57 | 16%
